Many of the other results were omitted from the sample, so hits are more common in it than they were.
TTR transcr act: increases transthyretin transcription; SH-SY5Y TTR promoter Gaussia luciferase, luminescence; 100% = recombinant luciferase protein wells; activation, % at 16.7 µM; 92,000 tested, 1.3% active; AID 1117267;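 active = activation above the mean of all tested compounds plus 3 SD, cut at about 9.5% in these data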;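 also: cells exposed to compounds for one day before reading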
HuH7 TTR inh: HuH7 TTR transcription inhibition, counter-screen; shares compounds with TTR transcr act; HuH7 TTR promoter-Gaussia luciferase reporter, luminescence; inhibition, % at 16.7 µM; 1,100 tested, 4% active;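 active = average inhibition above the solvent-only control wells' mean plus 3 SD, cut at about 15% in these data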;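 also: inhibitors lower well luminescence so higher value means more inhibition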
TTR act confirm: confirmation of human transthyretin transcription activators | shares compounds with TTR transcr act | SHSY5Y TTR promoter Gaussia luciferase, luminescence; 100% = purified Lucia enzyme wells, no cells | activation, % at 16.7 µM | 1,100 tested, under 10 active | AID 1117280;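 active = mean activation above a set limit taken from the earlier primary screen, cut at about 11% in these data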
Large screens that a line does not name were inactive (follow-up assays come after a bar, where shown).

COc1cc(O)c(C(CC(=O)N2CC(C)OC(C)C2)c2ccc3c(c2)OCO3)c(OC)c1 (stereo not drawn)	none
CCCCN(C(=O)c1cccc(S(=O)(=O)N2CCN(Cc3ccccc3)CC2)c1)c1ccccc1	TTR transcr act 26.7 | HuH7 TTR inh inactive | TTR act confirm inactive
COc1ccc(C(=O)NCc2cccnc2)cc1OC	none
CC(C)C[C@H](NC1(C(=O)NC2CCCCC2)CCCCC1)C(=O)NCCc1c[nH]c2ccccc12	none
Cc1ccccc1Nc1cccc2nonc12	TTR transcr act 18 | HuH7 TTR inh inactive | TTR act confirm inactive
O=C(COC(=O)c1cc2ccccc2cc1O)NC(=O)NCc1ccco1	none
CCCC1CCC2(CC1)CCC2OC(=S)Nc1ccc(I)cc1 (stereo not drawn)	none
C#CCOCCOCCOCCNc1nc(N2CCN(C(=O)[C@H]([C@@H](C)O)n3cc(CCCCN)nn3)CC2)nc(N2CCN(C(=O)[C@H]([C@@H](C)CC)n3cc(CCCN=C(N)N)nn3)CC2)n1	none
O=C(NC1CCCCN(Cc2ccc(Cl)cc2)C1=O)C(c1ccccc1)c1ccccc1 (stereo not drawn)	none
O=C(c1ccccc1)n1ccc2ccc(-c3ccc4ccn(C(=O)c5ccccc5)c4c3)cc21	none
COCCCNC(=O)c1cccs1	TTR transcr act 16.1 | HuH7 TTR inh inactive | TTR act confirm inactive
C[C@H]1[C@@H](OC(=O)Nc2cccc(Cl)c2)CC[C@@]23CCCN2C(=O)CCC[C@@H]13	none
COc1ccc(-c2cc(C(F)(F)F)n3nc(C(=O)N4CCOCC4)nc3n2)cc1	none
Cc1cc(C)c(C(=O)N2CCCC(C(=O)c3cc(F)ccc3F)C2)o1 (stereo not drawn)	none
COc1cc(/C=C(\C#N)C(=O)Nc2ccccn2)ccc1O	none
Cc1ccc(N(CC(=O)NC(C)C)C(=O)CCC(=O)Nc2nccs2)cc1	none
Cc1cc(=O)n(C(C)Cc2ccccc2)n1C(C)Cc1ccccc1 (stereo not drawn)	TTR transcr act 17 | HuH7 TTR inh inactive | TTR act confirm inactive
Cc1ccc(C(=O)Nc2cccc(-c3nc4ncccc4o3)c2)cc1	none
Nc1c(C(=O)N2CCN(c3ccccc3)CC2)nnn1Cc1ccc(Cl)cc1	none
CC(C)CNC(=O)OCc1cn(Cc2cccc(C(F)(F)F)c2)nn1	none
O=C(Nc1nc2ccccc2s1)c1cccc(S(=O)(=O)N2CCc3ccccc32)c1	none
N/C(Cc1cccs1)=N\OC(=O)COc1ccccc1Cl	TTR transcr act 11.1 | HuH7 TTR inh inactive | TTR act confirm inactive
CCCCn1c(SCC(=O)Nc2oc(C)c3c(C)n[nH]c(=O)c23)nc2cc(S(N)(=O)=O)ccc21	none
COc1ccc(C(=O)Nc2ccc(C(=O)N3CCCC3)cc2)cc1[N+](=O)[O-]	none
C/C(=N\NC(=O)Cc1cccn1C)c1ccc2ccccc2c1	TTR transcr act 11.0 | HuH7 TTR inh inactive | TTR act confirm inactive
Cc1cccc(C)c1NC(=O)CN(C)C(=O)c1cccc(S(=O)(=O)N2CCN(C)CC2)c1	TTR transcr act 15 | HuH7 TTR inh inactive | TTR act confirm inactive
O=C(NCc1ccccc1)c1ccc(C(=O)NCc2ccccc2)cc1	none
COC(=O)c1ccc2nc(C3CCCCC3)c(Cc3ccccc3)n2c1	TTR transcr act 13.6 | HuH7 TTR inh inactive | TTR act confirm inactive
CC1=C[C@]2(CN(CC3CC3)C3=N[C@H](c4ccccc4)CC(=O)N32)n2c(=O)n(-c3ccccc3)c(=O)n2C1	none
COc1cccc(Cn2cc(COC(=O)NCC(C)C)nn2)c1	none
CS(=O)(=O)N1N=C(c2ccco2)CC1c1ccc(Br)cc1 (stereo not drawn)	TTR transcr act 17.7 | HuH7 TTR inh inactive | TTR act confirm inactive
COc1ccc(N2CCN(CCCNC(=O)Cn3c(=O)c4cccn4c4cccnc43)CC2)c(OC)c1	none
Cc1ccc([N+](=O)[O-])cc1N=C(c1ccc([N+](=O)[O-])cc1)N1CCOCC1	none
CCn1c(CCNC(=O)c2ccccc2Cl)n[nH]c1=S	TTR transcr act 21.9 | HuH7 TTR inh inactive | TTR act confirm inactive
CCOc1ccc(CCNC(=O)c2ccccn2)cc1OCC	none
CCC[C@H]1[C@@H](OC(=O)NCCc2ccccc2)CC[C@@]23CCCN2C(=O)CCC[C@@H]13	none
CCN(C(=O)CSc1nnc(-c2ccc(F)cc2)c2ccccc12)C1CCS(=O)(=O)C1 (stereo not drawn)	none
N#Cc1ccc(C(=O)Oc2coc(CSc3ncccn3)cc2=O)cc1	none
CC(C)C[C@@H]1COc2cc(F)ccc2S(=O)(=O)N1	none
COc1cc(-c2csc(N3CCC(C(N)=O)CC3)n2)cc(OC)c1OC	none
Cc1nc(C)c(-c2ccc(SCc3ccc(Cl)cc3)nn2)s1	none
CCC[C@H]1[C@@H](NC(=O)c2ccc(Cl)c(C(F)(F)F)c2)CC[C@@]23CCCN2C(=O)CCC[C@@H]13	none
O=C(Nc1ccc(N2C(=O)[C@@H]3[C@H](C2=O)[C@@H]2C=C[C@H]3C2)c(Cl)c1)c1ccccn1	none
CCCC1CCC2(CC1)CCC2OC(=S)Nc1ccc(N(C)C)cc1 (stereo not drawn)	none
COC(=O)[C@]12C[C@H](CC(=O)N3CCSCC3)C(=O)N(Cc3ccco3)C1=C[C@H](C1CCCC1)O[C@@H]2C	none
C/C(=N/NC(=O)Cc1cccn1C)c1ccccc1	none
COC(=O)C[C@H]1CC[C@@H]2[C@H](COc3ccc(NC(=O)c4ccccc4OC)cc3C(=O)N2C)O1	none
O=C(NCCc1ccccc1)OCc1cn(-c2ccc(F)cc2)nn1	none
COc1cc(C#N)ccc1OCC(=O)NCCC1=CCCCC1	none
COC(=O)[C@H]1C[C@@H]1[C@H](NC(=O)c1cc(C)on1)c1ccccc1	none
C#CCNC(=O)C[C@H]1C(=O)N(CC=C)C2=CCCC[C@@]21C(=O)OCC	none
COc1ccc(CNC(=O)CN(Cc2ccco2)C(=O)CNS(=O)(=O)c2ccccc2)cc1	none
C[C@H]1CN(S(=O)(=O)C(C)(C)C)[C@@H](CCO)/C1=C\CCO	none
O=C(NC1CC1)C(Cl)c1ccccc1 (stereo not drawn)	none
CCOC(=O)c1cnc2cc(-c3ccc(C(C)(C)C)cc3)nn2c1N	none
COc1ccccc1N(CC(=O)NCC1CCCO1)C(=O)CNS(=O)(=O)c1ccc(C)cc1 (stereo not drawn)	TTR transcr act 13.2 | HuH7 TTR inh inactive | TTR act confirm inactive
Cc1csc(NC(=O)CCc2c(C)nc3cc(-c4ccc(Cl)cc4)nn3c2C)n1	none
CCN=C1SC(C(=O)Nc2cc(Cl)cc(Cl)c2)CC(=O)N1CC (stereo not drawn)	none
c1ccc(CNc2ncnc3c2cnn3-c2ccccc2)cc1	none
Cn1c(=O)cc(OCCCC(=O)Nc2cc(C(F)(F)F)ccn2)c2ccccc21	none
COC(=O)c1ccc(NC(=O)C[n+]2ccccc2)cc1	TTR transcr act 10 | HuH7 TTR inh inactive | TTR act confirm inactive
CC(=O)c1cccc(N2C(=NC(=O)CCc3ccccc3)SC3CS(=O)(=O)CC32)c1 (stereo not drawn)	none
CC(C)n1c(=O)c2ccccc2n1Cc1cn(CCc2c[nH]c3ccccc23)nn1	none
Cc1nonc1OC(C)CNCCNc1ccc([N+](=O)[O-])cc1 (stereo not drawn)	TTR transcr act 11.2 | HuH7 TTR inh inactive | TTR act confirm inactive
CCOC(=O)C(C(=O)OCC)N(C#N)c1nc(OC)nc(N(C)C)n1	none
CCCn1nnc(NC(=O)c2ccc(Br)cc2)n1	none

Screening data deposited in PubChem by The Scripps Research Institute Molecular Screening Center.
